# Shown are actives, neighbours in structure and some others; about 3.4% of the full set was active somewhere.
# GBA activity: alters purified human glucocerebrosidase activity; purified enzyme, resorufin glucoside fluorescence (screen aimed at inhibitors), 20 min; Potency, µM; 48,000 compounds, 1.1% hits; AID 360; in the data active means potency below about 15 µM; inconclusive means mostly about 16 µM to 33 µM;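 further: the screen sought inhibitors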
# Target sequence (P04062 whole entry, looked up): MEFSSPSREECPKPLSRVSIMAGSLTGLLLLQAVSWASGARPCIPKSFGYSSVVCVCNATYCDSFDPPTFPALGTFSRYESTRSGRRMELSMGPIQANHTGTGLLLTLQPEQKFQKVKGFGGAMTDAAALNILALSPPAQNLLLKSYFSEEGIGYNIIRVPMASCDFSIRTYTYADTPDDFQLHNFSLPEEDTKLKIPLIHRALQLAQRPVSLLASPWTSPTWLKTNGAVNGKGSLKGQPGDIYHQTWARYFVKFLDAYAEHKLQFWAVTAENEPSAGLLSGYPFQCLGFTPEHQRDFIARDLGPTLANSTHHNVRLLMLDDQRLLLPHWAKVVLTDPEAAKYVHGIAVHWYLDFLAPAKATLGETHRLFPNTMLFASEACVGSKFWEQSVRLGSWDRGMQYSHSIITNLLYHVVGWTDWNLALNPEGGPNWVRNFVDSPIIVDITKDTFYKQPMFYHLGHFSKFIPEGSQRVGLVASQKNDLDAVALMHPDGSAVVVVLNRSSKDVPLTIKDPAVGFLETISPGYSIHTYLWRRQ
#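 Wild-type enzyme at 0.2 nM final in 50mM citric acid/KH2PO4, 10mM sodium taurocholate, 0.01% tween-20, pH 5.9, with resorufin beta-D-glucopyranoside at 30 uM final. Compounds titrated, 20 min at RT, red fluorescence read; AC50 from titration.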
# Luciferase inh: firefly luciferase inhibition | Potency, µM (top dose mostly 57.1 µM), without a hit: at the top dose activity change, negative = inhibition, actives largely listed as inhibitors | P08659 | purified firefly luciferase, luminescence, 8 min | 72,000 compounds, 2.2% hits; active means well fitted inhibition curve with a large enough effect; inconclusive means small, poorly fitted or top-dose-only effect; further: on the % scale 0 is the no-effect control and ±100 the full control effect; nearly all actives have a fitted effect of over 40% in size
#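 qHTS concentration-response profiling: light output of P. pyralis luciferase with luciferin and 10 uM ATP, imidazole buffer pH 7.2. Read by luminescence after 8-min room-temperature incubation.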
# PK Bst: modulators of Bacillus stearothermophilus pyruvate kinase; purified pyruvate kinase, luminescence ATP production; ribose 5-phosphate activator present at AC10; Potency, µM; 51,000 compounds, 1.2% hits; in the data active means potency below about 11 µM; inconclusive means mostly about 12 µM to 25 µM;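 the screen sought inhibitors and activators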;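 further: scaled between full activation by ribose 5 phosphate and full inhibition by luteolin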
# Starred values were filed as active, the others as inactive; i = inactive; u = inconclusive; x = no result shown; [ ] = another dose, or the depositor's remark. Potency means the concentration at half of the fitted maximal effect.
SMILES,GBA activity,Luciferase inh,PK Bst
CCOC(=O)c1nn(-c2cc(C(=O)OC)cc(C(=O)OC)c2)cc1O,>77,2%,>57
Cc1csc(NC(=O)c2sc3nc(-c4cccs4)ccc3c2N)n1,>77,20µM*,7.4*
Cc1cc(C(=O)CSc2nc3ccccc3[nH]2)c(C)n1C,>77,16µM*,x
CCCSc1nnc2n(Cc3ccccc3)c(=O)c3c4c(sc3n12)CCC4,x,-1%[25.5 µM],>26
Cc1cccc(NC(=O)c2ccccc2O)c1C,x,-27%,x
O=C(CN1C(=O)c2ccccc2S1(=O)=O)c1ccccc1,x,-26%[25.5 µM],i
Cc1cc(C(=O)Nc2ccccn2)cs1,>77,13µM*,x
C1=C(CN2CCOCC2)COc2c1cccc2OC[C@@H]1CNCCO1,x,2%,x
Nc1nc(COc2ccc3ccccc3c2)cs1,>77,25µM*,i
CN(C)C(=O)c1ccc(-c2ccc3ncnc(NCCN4CCOCC4)c3c2)cc1,x,-2%[2.29 µM],x
O=C(Nc1nc(-c2ccc(S(=O)(=O)N3CCCC3)cc2)cs1)c1cccs1,u,-1%,>57
CCOCC(=O)N1CCc2ccccc21,>77,2%,>57
Cc1cc(NCCCn2ccnc2)n2ncc(-c3ccccc3)c2n1,x,1.6µM*,2*
COc1ccc(Oc2ncc3nc(CCc4ccccc4)c(=O)n(C)c3n2)cc1,x,0%[11.4 µM],x
CC(C)Oc1cccc(-c2cc(C(=O)N3CCN(S(C)(=O)=O)CC3)c3ccccc3n2)c1,>77,5µM*,u
O=c1cc(N=Nc2ccc(O)cc2)[nH]c(=O)[nH]1,x,-16%[11.4 µM],x
Cc1cc(NCCN2CCOCC2)n2ncc(-c3ccccc3)c2n1,x,20µM*,x
Cn1c(=O)c(-c2cccc(F)c2)nc2cncnc21,x,3%[11.4 µM],x
CCCC[S@@](=N)(=O)CC[C@@H](N)C(=O)O,x,3%,x
COc1ccc(-c2csc3nc(C)n(-n4cccc4)c(=O)c23)cc1OC,>77,1%,x
Cc1nc(/N=C(\N)Nc2ccccc2)nc2ccccc12,x,-12%[25.5 µM],9.3*
Cc1noc(C)c1-c1ccc2ncnc(N3CCN(C)CC3)c2c1,x,0%[2.29 µM],x
Cc1ccc(-c2cn3nc(C)c(C)nc3n2)cc1,>77,2.5µM*,5.5*
O=C1OC(Nc2nccs2)c2ccccc21 (stereo not drawn),>77,3%,>57
O=C(OCC(=O)c1ccco1)c1ccc2ncsc2c1,>77,-12%,>57
SMILES,GBA activity,Luciferase inh,PK Bst
CC(=O)OC[C@@H]1O[C@@H](O/N=C2/C[C@@H](O)[C@@H](O)[C@@H]3[C@@H]4C(=O)N(C[C@@H]5CCCO5)C(=O)[C@H]4CC[C@H]23)[C@H](OC(C)=O)[C@H](OC(C)=O)[C@@H]1OC(C)=O,x,1%[11.4 µM],x
COc1ccc(C(=O)Cn2nnc(-c3cccs3)n2)cc1,>77,-19%,x
CSCC[C@@H]1NC(=O)C/C=C\[C@@H](C)COC(=O)[C@@H](C)COC1=O,x,2%[11.4 µM],x
COCc1nnc(NC(=O)c2ccc(NC(C)=O)cc2)s1,6.8*,1%,>57
Cn1c(SCc2nc3ccccc3c(=O)[nH]2)nnc1-c1ccco1,>77,3%,>57
CC(C)NC(=O)c1ccccc1-c1nc(-c2ccccc2Cl)no1,>77,u,x
Cc1cc2nn(-c3ccccc3)nc2cc1NC(=O)c1cccs1,>77,16µM*,2.3*
O=C(Nc1cccc(F)c1)c1c(F)c(F)c(F)c(F)c1F,>77,3%,>57
CC(C)c1ccc(NC(=O)C2CCN(S(C)(=O)=O)CC2)cc1,12*,-8%,>57
CNc1cc(OC)c(C(=O)N[C@@H]2CCN(Cc3ccccc3)[C@H]2C)cc1Cl,x,-3%,x
CN1CCCC2(CCN(C(=O)c3cc(C(F)(F)F)cc(C(F)(F)F)c3)CC2)C1,x,1%[11.4 µM],x
O=C(Nc1ccc(-c2nc3ccccc3o2)c(O)c1)c1cc(-n2cnnc2)ccc1Cl,x,-1%,x
CN(C)C(=O)c1ccc(-c2nc(NCc3cccnc3)c3ccccc3n2)cc1,x,-1%[2.29 µM],x
O=C(CSc1nnc2sc3ccccc3n12)c1ccco1,>77,16µM*,i
CC(=O)SC[C@@H](Cc1ccccc1)C(=O)NCC(=O)OCc1ccccc1,x,14%[25.5 µM],x
O=C(c1ccco1)N1CCC2(CCN(Cc3ccccc3)CC2)CC1,x,1%[11.4 µM],x
O=C(CCSc1nnnn1-c1ccccc1)N1CCOCC1,>77,2%,>57
N#CC1=C(SCC(=O)NC23CC4CC(CC(C4)C2)C3)NC(=O)C(C#N)C12CCCCC2 (stereo not drawn),6.2*,-1%,>57
CCn1c(NCc2c[nH]c3ccccc23)nc2ccccc21,>77,-20%,>57
Nc1nc(Cl)nc2c1ncn2[C@@H]1O[C@@H](COP(=O)(O)OP(=O)(O)OP(=O)(O)O)[C@@H](O)[C@H]1O,x,1%,x
O=C(O)c1ccncc1.O=C(O)c1ccncc1.[Cl][Pt]([Cl])([Cl])[Cl],x,-4%[11.4 µM],x
CCOc1ccc2nc(C(C)O)[nH]c2c1 (stereo not drawn),u,-3%,>57
Cc1ccc2c(CC(=O)Nc3ccc(N4CCN(C)CC4)cc3C)coc2c1,x,6.3µM*,i
O=C(Cn1nnc(-c2ccccc2-n2cnnn2)n1)NCc1ccccc1,>77,0%,>57
COc1nc(Nc2ccc3c(c2)OCO3)nc(OC)n1,x,-4%,x
O=c1c2ccccc2sn1-c1ccc(S(=O)(=O)N2CCCCC2)cc1,>77,-7%,>57

# From PubChem
